# High-throughput results: PubChem, National Center for Advancing Translational Sciences (NCATS)
# A selection: hits, their analogues and other compounds. The true share with any hit is near 2.8%.
# GLP1R ag = qHTS of GLP-1 Receptor Agonists; Glucagon-like peptide 1 receptor (Homo sapiens), P43220; HEK293 GLP-1R CRE-luciferase, luminescence, 4-6 h; cells express a hypersensitive GLP-1R form; Potency, µM (titrated, usually from 45.6 µM), usual class: activators; hit rate 0.007% among 380,000
# HEK293 tox = qHTS of GLP-1 Receptor Inverse Agonists: Cytotox Screen; HEK293 cAMP-luciferase reporter cells, luminescence, 24 h; Potency, µM (series often up to 38.3 µM), usual class: inhibitors; hit rate 0.13% among 410,000;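 also: loss of luciferase light is scored as toxicity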
#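 MLSMR compounds, 24 hr on cells at 37 deg C/5% CO2; luminescence after luciferase reagent (12 min RT). Inhibition counted as the undesired cytotoxic outcome.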
# GLS inhibitor = qHTS for Inhibitors of Glutaminase (GLS). Glutaminase kidney isoform, mitochondrial (Homo sapiens), O94925. GLS enzymatic activity, qHTS titration. Potency, µM (doses to about 45.5 µM), most hits filed as inhibitors. hit rate 0.21% among 410,000
#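 hKGA; 45 mM KH2PO4 pH 8.2 + 0.02% Tween-20; cpd via pin tool; 1 mM Gln soln; GluOx/HRP/Amplex Red; RT 30 min; fluor. t0 & final.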
# KCNH2 3.1 block = qHTS for Inhibitors of KCHN2 3.1: Mutant qHTS; Potassium voltage-gated channel subfamily H member 2, brain isoform KCNH2 3.1 (human); U2OS KCNH2 3.1, thallium flux FluxOr; stronger effect = lower value; activity change, % (tested at about 1.8 µM); hit rate 0.95% among 340,000; AID 720553, 2013;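 active = maximum activity change below -70%; inconclusive = maximum activity change from -70% to -50%; inactive = maximum activity change above -50%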;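 also: thallium influx rate constant from kinetic fluorescence after stimulation buffer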
#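 Steps: virus added to U2OS suspension (4 h, RT, dark); medium with 10% FBS added, cells plated, 37 C overnight; FluxOr/Red40 loading buffer 45 min RT; stimulation buffer, 2 min kinetic read; rate constant normalized.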
# hERG WT inh = qHTS for Inhibitors of KCHN2 3.1: Wildtype qHTS; Voltage-gated inwardly rectifying potassium channel KCNH2 (Homo sapiens), Q12809; U2OS, BacMam KCNH2, thallium flux FluxOr; stronger effect = lower value; activity change, % at 1.84 µM; AID 720551, 2013; hit rate 0.37% among 340,000;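 active = maximum activity change below -70%; inconclusive = maximum activity change between -70% and -50%; inactive = maximum activity change above -50%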
#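 U2OS cells were transduced with wild-type KCNH2 virus (2.03 x 10^8 / mL) for 4 h at room temperature, then cultured overnight at 37 C. Thallium flux was read with FluxOr dye. Rate constants were normalized to DMSO controls.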
# GLP-1R inv ag = qHTS of GLP-1 Receptor Inverse Agonists (Inhibition Mode); Glucagon-like peptide 1 receptor (Homo sapiens), P43220; HEK293 GLP-1R CRE-luciferase, luminescence, 24 h; GLP-1R form is constitutively active; Potency, µM (top dose mostly 38.3 µM), usual class: inhibitors; hit rate 1.6% among 410,000; AID 624417, 2012; also: nearly all actives have a fitted effect of over 55% in size
#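 HEK293 cells stably co-expressing a cAMP-responsive luciferase reporter and constitutively active GLP-1R were seeded, incubated 12 h, then exposed to compounds for 24 h at 37 C. Luminescence was read 12 min after detection reagent; inverse agonists lower signal.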
# A number is an active result; n = inactive; u = inconclusive; x = no result given. Unless noted, calls follow the shape of the dose curve; as a rule, active = well fitted curve in the direction sought with a large enough effect; inconclusive = small, poorly fitted or top-dose-only effect, or another doubt; inactive = no such curve, though single readings can be large; an effect the other way counts as inactive or inconclusive.
SMILES,GLP1R ag,HEK293 tox,GLS inhibitor,KCNH2 3.1 block,hERG WT inh,GLP-1R inv ag
Cc1ccc(CNC(=O)C(C)n2c(=O)cc(-c3ccccc3)c3c(C)nn(C)c32)cc1 (configuration not stated),x,n,n,x,x,u
O=c1c2ccccc2nc(SCc2nc(-c3ccccc3)no2)n1-c1ccc(F)cc1,n,n,n,n,n,3.55µM
COCCn1c(COc2ccc(C)cc2)nc2ccccc21,n,n,n,n,n,u
Cc1ccc(Cl)cc1N1CCN(C(=O)c2cc(S(=O)(=O)N3CCC(C)CC3)cn2C)CC1,n,n,n,x,x,n
COc1ccc(OCCSc2nnc(CCNC(=O)c3ccc(Cl)c(Cl)c3)n2C)cc1,n,n,n,n,n,10µM
CC1C/C(=C/c2ccccn2)C(=O)/C(=C/c2ccccn2)C1 (configuration not stated),n,4.5µM,n,n,n,n
CCOC(=O)c1ccc(NC(=O)CSc2nnc(CNC(=O)c3ccc(OC)cc3)n2CC)cc1,n,n,n,x,x,n
CC1CCCCC1NS(=O)(=O)c1ccc2c(c1)CC(=O)N2C (configuration not stated),n,n,n,n,n,n
COc1ccc(-c2csc(C(C)(O)c3cccc(OC)c3)n2)cc1 (configuration not stated),n,n,n,x,x,10µM
CCn1c(CNc2nc(-c3ccccc3)cs2)nnc1SCC(=O)NCc1ccccc1,n,n,n,n,n,11.2µM
CCCCCCCNC(=O)C1(CC2CC(c3cccc(Br)c3)=NO2)CCN(C(=O)CCCCCBr)CC1 (configuration not stated),n,n,n,-96,-123,n
COc1ccc(CC(=O)Nc2ccc(S(=O)(=O)N(C)C3CCN(C)CC3)cc2)cc1,n,n,n,n,n,n
CN(C)c1ccc(N2C(=NC(=O)CCC3CCCC3)SC3CS(=O)(=O)CC32)cc1 (configuration not stated),n,n,n,n,-281,n
O=C(N/N=C/c1ccc(-c2ccccc2)o1)c1ccccc1O,n,u,n,n,n,10µM
CC(C)(C)c1cc(C(=O)Nc2ccc(F)cc2)n(Cc2ccc(F)cc2)n1,n,u,n,n,n,2.8µM
COCCN(Cc1cccs1)S(=O)(=O)c1cc(-c2cc(C)no2)ccc1C,x,n,n,x,x,u
O=C(Nc1ccccc1)/C(=C/c1ccc(F)cc1)NC(=O)c1ccco1,n,n,n,-114,n,n
COc1ccccc1C(=O)NC(=O)Nc1ccc(-n2nc(C(F)(F)F)cc2C(F)(F)F)cc1,x,n,n,x,x,n
O=C(CCC1CCCCC1)NCCN1C2=NC[C@@H](Cc3ccccc3)N2C[C@H]1Cc1ccc(O)cc1,n,u,n,-99,-116,u
C=C(C)C(=O)Nc1cccc(C2=NOC3(C2)C[C@H](C(N)=O)N(C(=O)c2ccccc2C(=O)c2ccccc2)C3)c1 (some centres not stated),n,n,14µM,n,n,n
O=C(Nc1ccc(Br)cc1)c1ccc(F)c(S(=O)(=O)NC2CCCCCC2)c1,x,u,n,x,x,3.2µM
CCN(CC)CCCNC(=O)c1ccc2c(Cl)c3c(nc2c1)CCCC3,n,u,n,n,n,4.47µM
O=C(NCCc1ccc(F)cc1)Nc1ccc([N+](=O)[O-])cc1,n,n,n,n,n,3.98µM
c1ccc(Nc2nc(-c3ccccn3)cs2)cc1,n,3.16µM,u,n,n,5.62µM
COc1ccc2c(C(=S)N(C)CC(=O)O)cccc2c1C(F)(F)F,n,x,n,x,x,x
COc1cccc(NC(=O)CN(C)C(=O)c2cc(-c3ccco3)nc3ccccc23)c1,n,n,n,n,n,n
CCCC(C(=O)NCc1ccco1)N(C(=O)CNS(=O)(=O)c1ccc(Cl)cc1)C1CCCC1 (configuration not stated),n,n,n,n,n,10µM
CCC/C=C/c1ccc(CN2C(CC(C)C)C(=O)N(Cc3cn(CCC4OCCO4)nn3)CCS2(=O)=O)cc1 (configuration not stated),n,n,n,n,n,u
CC(Sc1nnc(CN2CCCC2)n1Cc1ccccc1)C(=O)Nc1ccccc1 (configuration not stated),n,n,n,n,n,7.9µM
C=CCc1cc(Cl)ccc1OCCNCCN1CCOCC1,n,n,n,n,n,10µM
